38 compounds from PubChem BioAssay AID2102 (Southern Research Specialized Biocontainment Screening …, 2009) can be followed below.

The campaign covered roughly 1,100 compounds. About 210 (19%) were called active. How the calls were made is not given here. A selection follows. Where a call stands in place of a potency, no number is given. Potency and affinity values are given separately.

The nature of this experiment: host cell cytotoxicity, dose response, cytotoxicity control for SV40 T antigen inhibitor project, selected hits (AID 2102).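 Further: cells exposed to compounds for 72 hours.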 To be noted: Host cell viability cytotoxicity counter-screen; series mostly up to 50 µM.
`COc1ccc(/C=N/NC(=O)c2ccoc2C)cc1O`: the compound was called inactive. Consider `O=C(Nc1ccc(O)cc1)c1ccc2c(c1)C(=O)N(N1C(=O)c3ccccc3C1=O)C2=O`, for which the compound was called inactive. In the case of `CC(C)c1ccc(C2CC(=O)N3CN(C)CSC3=C2C#N)cc1` (stereo not drawn) it was “inactive”; in that of `O=C(CCCCl)NC1=NN(c2ccccc2)C(=O)C1`, “inactive”. In the case of `CCOc1cc(/C=C2/N=C(C)C(C(=O)OC)=C2O)ccc1O` it was “inactive”; in that of `NC1=NC(=O)/C(=C\c2ccco2)S1`, “inactive”. In the case of `C=CCOc1ccccc1CNc1ccc2[nH]c(=O)[nH]c2c1` it was “inactive”. `O=c1[nH]c2ccc(NCc3ccc(F)cc3)cc2[nH]1`: the call was inactive. Take `COc1cc(/C=N/NC(=O)c2ccccc2O)ccc1OC(=O)CC1SC(=O)NC1=O` (stereo not drawn): the call was inactive. In the case of `CCOc1cc(/C=N/Nc2nc(-c3cccs3)c(NC(C)=O)s2)ccc1O` it was “inactive”; in that of `COc1cc(/C=N\Nc2nc(-c3cccs3)c(NC(C)=O)s2)ccc1O`, “inactive”. Under `CCN(CC)c1ccc(NC(=O)COC(=O)COc2ccccc2[N+](=O)[O-])cc1` stands “inactive”.

Regarding `CCOC(=O)C[n+]1c(C)sc2ccc(OC)cc21`, the outcome was inactive. Under `CC(Nc1ccc(N2CCOCC2)cc1)C(=O)N1c2ccccc2CC1C` (stereo not drawn) stands “inactive”; under `CCOC(=O)c1cc(-c2ccc(N)cc2)sc1N`, “inactive”; under `COc1cc(/C=N/NC(=O)c2cccs2)ccc1O`, “inactive”. Under `CCN(CC)c1ccc(/C=N/O)cc1` stands “inactive”. `Oc1ccc(/C=N/N2CCN(c3ccccn3)CC2)cc1`: the outcome was inactive. Under `COc1cc(/C=N/NC(=O)C2COc3ccccc3O2)ccc1O` (stereo not drawn) stands “inactive”; under `COc1cc(/C(C)=N/NC(=O)CSc2nc3ccccc3[nH]2)ccc1O`, “inactive”; under `O=C(CC1SC(=O)N(c2ccccc2)C1=O)Nc1cccc2ccccc12` (stereo not drawn), “inactive”.

Take `Cc1csc(N/N=C/c2ccc(O)c([N+](=O)[O-])c2)n1`: the call was inactive. Under `CCN(CC)c1ccc(NC(=O)c2cccnc2)c(C)c1` stands “inactive”; under `CCN(CC)c1ccc(NC(=O)c2cccc(F)c2)c(C)c1`, “inactive”; under `Oc1ccc(C=Nc2ccc(N3CCOCC3)cc2)c(O)c1`, “inactive”. In the case of `COc1cc(SC#N)ccc1N=Cc1c(C)[nH]n(-c2ccc(C)cc2C)c1=O` it was “inactive”; in that of `O=C1c2ccccc2NC2(CCCCC2)N1c1ccc(O)cc1`, “inactive”; in that of `CCN(CC)c1ccc(NC(=O)CSc2nnc3nc(C)cc(C)n23)cc1`, “inactive”. For the compound `COC(=O)C1=C(O)/C(=C/c2cccc(OC)c2O)N=C1C`, the outcome was inactive.

As for `CN(C)c1ccc(NC(=O)CN2CCN(c3ccc(F)cc3)CC2)cc1`, the outcome was inactive. Under `CC(=O)Nc1ccc(N2CCCCC2)cc1` stands “inactive”. On to `COc1cc(/C=N/NC(=O)CNc2n[nH]c(=O)[nH]c2=O)ccc1O`, for which the compound was classed as inactive. `COc1ccc(OC)c(CCNC(=O)Cn2sc3nc(C)cc(C)c3c2=O)c1`: the compound was called inactive. Under `CCN(CC)S(=O)(=O)c1ccc(C(=O)Oc2coc(CSc3nc(C)cc(C)n3)cc2=O)cc1` stands “inactive”. In the case of `FC(F)(F)C1CCCN(c2nsc3ccccc23)C1` (stereo not drawn) it was “inactive”; in that of `Nc1ncc(N=Nc2cc(C(=O)O)ccc2Cl)s1`, “inactive”. Under `CCn1c(SCC(=O)c2ccc(O)c(O)c2)nnc1-c1ccccc1OC` stands “inactive”; under `COc1cc(/C=N/NC(=O)c2nnn(-c3nonc3N)c2-c2cccs2)ccc1O`, “inactive”.
